From PubChem BioAssay (EPA / NIEHS)
Inconclusive results are not listed. Active and inactive are the calls of the source. The calls were made as follows, unless noted: active = hit-call score of the fitted dose curve at least 0.9, where 1 is the maximum; inactive = score below 0.9.

Experiments:
[1] = ATG_CRE_CIS: Attagene CIS-FACTORIAL HepG2 Assay for human cAMP Responsive Element (CRE) binding protein 3 (AID 2282926); conditions: HepG2 CRE cis-reporter, Attagene multiplexed mRNA; actives raise or lower the signal
How it was run: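 Induced reporter mRNA from a CRE cis element, measured in HepG2 among many multiplexed units at 24 h. Detection used RT-PCR plus capillary electrophoresis of fluorescent fragments; DMSO served as negative control.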

[2] = ATG_DR4_LXR_CIS: Attagene CIS-FACTORIAL HepG2 Assay for human Liver X Receptor (LXR), DR4 submotif (AID 2282929); conditions: HepG2 Attagene DR4 cis-reporter, mRNA transcription; actives raise or lower the signal
How it was run: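 Cells were transfected with multiple reporter transcription units, exposed to chemicals for 24 hours, then lysed for RNA. Reporter mRNA induction was measured by RT-PCR with capillary electrophoresis detection and fitted in both directions relative to DMSO.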

[3] = biological target: Transcription factor E2F1 (Homo sapiens) (UniProt Q01094); assay: ATG_E2F_CIS: Attagene CIS-FACTORIAL HepG2 Assay for human E2F Transcription Factor 1 (AID 2282935); conditions: HepG2 Attagene cis-reporter, E2F reporter RNA transcripts; actives raise or lower the signal
How it was run: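 Liver-derived HepG2 cells expressing transfected promoter-driven reporter units received test chemical for 24 hours. Signal gains or losses were fitted bidirectionally against DMSO.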

[4] = ATG_GRE_CIS: Attagene CIS-FACTORIAL HepG2 Assay for human Glucocorticoid Response Elements (GRE) (AID 2282947); conditions: HepG2 GRE cis-reporter, Attagene multiplex mRNA; actives raise or lower the signal
How it was run: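 Fluorescence intensity of reporter-specific cDNA fragments, separated by capillary electrophoresis, provides the signal. Constructs carry cis-regulating promoters in transiently transfected HepG2 liver cells; 24 h incubation; fitting is bidirectional against DMSO.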

[5] = biological target: Hypoxia-inducible factor 1-alpha (Homo sapiens) (UniProt Q16665); assay: ATG_HIF1a_CIS: Attagene CIS-FACTORIAL HepG2 Assay for human Hypoxia Inducible Factor 1 (HIF1A) (AID 2282951); conditions: HepG2 Attagene cis-factorial HIF1a reporter transcription; actives raise or lower the signal
How it was run: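 Measures endogenous transcription-factor activity through cis-regulated reporter mRNA in HepG2. Cells dosed 24 h; transcripts quantified by RT-PCR with 6-FAM-labelled products separated by capillary electrophoresis; DMSO serves as negative control.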

[6] = biological target: Hepatocyte nuclear factor 6 (Homo sapiens) (UniProt Q9UBC0); assay: ATG_HNF6_CIS: Attagene CIS-FACTORIAL HepG2 Assay for human Hepatocyte Nuclear Factor 6 (HNF6) (AID 2282952); conditions: HepG2 Attagene cis-factorial HNF6 reporter transcription; actives raise or lower the signal
How it was run: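 First, HepG2 cells were transfected with the multiplexed cis reporter library and dosed with chemical for 24 h. Next, RNA was reverse-transcribed, PCR-amplified and fluorescently labelled. Finally, HpaI-digested fragments were read by capillary electrophoresis.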

[7] = ATG_TA_CIS: Attagene CIS-FACTORIAL HepG2 Assay for human TA Basal Promoter (AID 2282964); conditions: HepG2 Attagene CIS-factorial TA basal promoter reporter; actives raise or lower the signal
How it was run: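 Fluorescence from labelled RT-PCR reporter fragments, separated by capillary electrophoresis, gives the signal. Cells: HepG2 transiently carrying multiple reporter units, 24 h chemical dosing. Gain or loss relative to DMSO.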

[8] = ATG_TGFb_CIS: Attagene CIS-FACTORIAL HepG2 Assay for human Transforming Growth Factor (TGF) (AID 2282967); conditions: HepG2 Attagene CIS TGFb reporter, mRNA transcription; actives raise or lower the signal
How it was run: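 Bidirectional fitting relative to DMSO gave the endpoint. Underlying data: reporter mRNA from HepG2 cells carrying transiently transfected cis-regulated reporter constructs, harvested 24 h after dosing and analyzed by RT-PCR and capillary electrophoresis.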

[9] = biological target: Transcriptional activator Myb (Homo sapiens) (UniProt P10242); assay: ATG_Myb_CIS: Attagene CIS-FACTORIAL HepG2 Assay for human Myeloblastosis (Myb) Proto-Oncogene Transcription Factor (AID 2282986); conditions: HepG2 Attagene CIS-FACTORIAL Myb reporter transcription; actives raise or lower the signal
How it was run: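 Steps: transfect HepG2 with cis-regulated reporter units; dose with chemical for 24 h; isolate RNA, reverse-transcribe, PCR-amplify and FAM-label reporter sequences; digest with HpaI; resolve by capillary electrophoresis. Activity fitted in both directions relative to DMSO.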

[10] = biological target: Nuclear respiratory factor 1 (Homo sapiens) (UniProt Q16656); assay: ATG_NRF1_CIS: Attagene CIS-FACTORIAL HepG2 Assay for human Nuclear Respiratory Factor 1 (NRF1) Orphan Gene (AID 2282987); conditions: HepG2 NRF1 cis-element reporter, Attagene multiplex; actives raise or lower the signal
How it was run: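 Fluorescence intensity of labelled reporter cDNA fragments, resolved by capillary electrophoresis, served as readout for NRF1 cis-element activity. Transiently transfected HepG2 cells were dosed for 24 hours; activity in either direction was fitted against DMSO negative control.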

[11] = ATG_NFI_CIS: Attagene CIS-FACTORIAL HepG2 Assay for human Nuclear Factor I (NFI) (AID 2282989); conditions: HepG2 cis-regulatory reporter, NFI response element transcription; actives raise or lower the signal
How it was run: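 Cells: human liver HepG2, transiently transfected with promoter-regulated reporter transcription units. Exposure 24 h. Detection: fluorescent RT-PCR products separated by capillary electrophoresis, normalised to DMSO negative control.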

[12] = ATG_NRF2_ARE_CIS: Attagene CIS-FACTORIAL HepG2 Assay for human Nuclear Factor Erythroid 2 Related Factor 2 (NFR2) response to Antioxidant Response Elements (ARE) (AID 2282992); conditions: HepG2 Attagene ARE/NRF2 reporter, transcription factor activity; actives raise or lower the signal;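 as to AC50: reporter mRNA level measured by RT-PCR and capillary electrophoresis fluorescence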
How it was run: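 Fluorescence intensity of reporter-specific cDNA fragments, separated by capillary electrophoresis, reflects mRNA induction in transfected HepG2 cells at 24 h. Activity is fitted bidirectionally, DMSO serving as baseline.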

[13] = ATG_Oct_MLP_CIS: Attagene CIS-FACTORIAL HepG2 Assay for human Octamer-Binding Transcription Factor (Oct) (AID 2282993); conditions: HepG2 Attagene cis-factorial Oct reporter, mRNA; actives raise or lower the signal
How it was run: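 HepG2, transient MRTU transfection, cis promoter elements; 24 h dosing; RT-PCR/CE fluorescence read-out of reporter mRNA; fit both directions vs DMSO.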

[14] = biological target: Cellular tumor antigen p53 (Homo sapiens) (UniProt P04637); assay: ATG_p53_CIS: Attagene CIS-FACTORIAL HepG2 Assay for human p53 Transcription Factor (AID 2282994); conditions: HepG2 p53 cis-element reporter, Attagene mRNA; actives raise or lower the signal
How it was run: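 Transiently transfected HepG2 (multiple cis reporter transcription units); exposure 24 h; reporter RNA via RT-PCR, 6-FAM extension, 2 h HpaI digest at 37 C, CE detection; DMSO baseline.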

[15] = biological target: Nuclear receptor subfamily 1 group I member 2 (Homo sapiens) (UniProt O75469); assay: ATG_PXR_TRANS: Attagene TRANS-FACTORIAL HepG2 Assay for human Pregnane X Receptor (PXR) (AID 2283008; active = hit-call score of the fitted dose curve at least 0.9, where 1 is the maximum)
How it was run: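 Transient HepG2 transfectants carrying multiplexed reporter transcription units; PXR activity read through a Gal4 chimera. 24 h exposure. RT-PCR/CE fluorescence; upward curve fit referenced to DMSO.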

[16] = ATG_XTT_Cytotoxicity: Cytotoxicity Assessment in the Attagene TRANS-FACTORIAL HepG2 Assay (AID 2283584; active = hit-call score of the fitted dose curve at least 0.9, where 1 is the maximum)
How it was run: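 HepG2 cells transiently transfected with GAL4-UAS multiple reporter units, dosed 24 h; cytotoxicity read by XTT as loss of signal versus DMSO baseline.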

[17] = ATG_GLI_CIS: Attagene CIS-FACTORIAL HepG2 Assay for human Zinc Finger Protein GLI1 (AID 2282945); conditions: HepG2, Attagene cis-factorial reporter mRNA, GLI element; actives raise or lower the signal
How it was run: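 Transiently transfected HepG2 cells report endogenous transcription factor activity via cis-element-driven reporter units. After 24 h compound exposure, reporter mRNA was measured by RT-PCR with capillary electrophoresis; bidirectional fitting against DMSO baseline.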

[18] = biological target: Heat shock factor protein 1 (Homo sapiens) (UniProt Q00613); assay: ATG_HSE_CIS: Attagene CIS-FACTORIAL HepG2 Assay for human Heat Shock Transcription Factor 1 (HSE) (AID 2282953); conditions: HepG2 HSE cis-reporter, Attagene RNA transcription; actives raise or lower the signal
How it was run: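 Endogenous transcription factor activity captured via cis-promoter reporter units transfected into HepG2; treatment lasted 24 h. Fluorescence intensity of reporter fragments analysed with bidirectional curve fitting, DMSO baseline.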

[19] = ATG_TCF_b_cat_CIS: Attagene CIS-FACTORIAL HepG2 Assay for human T-Cell-Factor with beta-catenin (TCF/b-cat) (AID 2282965); conditions: HepG2 TCF/beta-catenin cis-reporter transcription, actives raise or lower the signal
How it was run: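 HepG2 cells transiently transfected with cis-promoter-driven multiplexed reporter units; reporter mRNA measured 24 h after dosing by RT-PCR, FAM labelling, HpaI digestion and capillary electrophoresis. Bidirectional fitting relative to DMSO baseline.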

[20] = biological target: Myc proto-oncogene protein (Homo sapiens) (UniProt P01106); assay: ATG_Myc_CIS: Attagene CIS-FACTORIAL HepG2 Assay for human Myelocytomatosis (Myc) Proto-Oncogene Transcription Factor (AID 2282990); conditions: HepG2, Attagene cis-reporter transcription factor activity; actives raise or lower the signal
How it was run: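 Transiently transfected HepG2 cells bearing cis-promoter reporter units for endogenous transcription factors; 24 h exposure. Reporter mRNA measured by RT-PCR, 6-FAM primer extension, HpaI cut and capillary electrophoresis; bidirectional fit relative to DMSO.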

Measured: AC50

Nuclear receptor subfamily 1 group I member 2 (Homo sapiens), sequence (O75469 whole entry, looked up, the tested form may be a part): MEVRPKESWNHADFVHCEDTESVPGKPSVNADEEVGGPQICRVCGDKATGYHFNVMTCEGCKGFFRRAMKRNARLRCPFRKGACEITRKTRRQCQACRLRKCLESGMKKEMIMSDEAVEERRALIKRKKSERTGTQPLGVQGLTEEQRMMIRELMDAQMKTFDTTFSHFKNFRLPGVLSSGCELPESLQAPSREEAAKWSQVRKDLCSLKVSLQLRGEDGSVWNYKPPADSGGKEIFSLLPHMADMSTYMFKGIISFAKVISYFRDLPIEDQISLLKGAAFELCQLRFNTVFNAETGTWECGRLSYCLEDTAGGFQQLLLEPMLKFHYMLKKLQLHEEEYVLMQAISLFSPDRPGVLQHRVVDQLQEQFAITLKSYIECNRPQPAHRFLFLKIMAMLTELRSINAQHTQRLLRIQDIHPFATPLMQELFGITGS
Hypoxia-inducible factor 1-alpha (Homo sapiens), sequence (Q16665 whole entry, looked up): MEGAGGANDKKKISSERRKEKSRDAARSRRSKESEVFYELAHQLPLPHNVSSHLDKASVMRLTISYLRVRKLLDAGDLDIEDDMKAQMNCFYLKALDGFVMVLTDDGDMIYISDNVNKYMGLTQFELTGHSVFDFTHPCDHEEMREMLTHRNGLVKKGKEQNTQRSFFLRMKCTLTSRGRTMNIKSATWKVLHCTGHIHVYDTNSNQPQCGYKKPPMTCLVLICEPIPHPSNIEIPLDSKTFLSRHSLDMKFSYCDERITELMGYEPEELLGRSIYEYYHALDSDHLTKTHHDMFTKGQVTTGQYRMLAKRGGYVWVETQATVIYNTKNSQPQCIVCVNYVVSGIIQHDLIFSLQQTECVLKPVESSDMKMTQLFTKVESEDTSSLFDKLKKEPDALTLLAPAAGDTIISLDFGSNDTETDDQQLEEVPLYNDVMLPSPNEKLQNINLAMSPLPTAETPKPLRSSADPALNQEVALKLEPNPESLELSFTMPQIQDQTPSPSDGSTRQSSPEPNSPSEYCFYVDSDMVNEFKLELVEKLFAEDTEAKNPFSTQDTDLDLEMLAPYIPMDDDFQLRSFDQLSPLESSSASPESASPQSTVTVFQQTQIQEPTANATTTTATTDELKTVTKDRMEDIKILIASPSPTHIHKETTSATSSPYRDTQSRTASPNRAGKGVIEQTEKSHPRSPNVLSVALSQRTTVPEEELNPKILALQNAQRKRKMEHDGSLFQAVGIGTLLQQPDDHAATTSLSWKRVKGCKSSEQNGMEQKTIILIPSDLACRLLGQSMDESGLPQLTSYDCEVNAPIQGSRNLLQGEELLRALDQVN
Nuclear respiratory factor 1 (Homo sapiens), sequence (Q16656 whole entry, looked up, the tested form may be a part): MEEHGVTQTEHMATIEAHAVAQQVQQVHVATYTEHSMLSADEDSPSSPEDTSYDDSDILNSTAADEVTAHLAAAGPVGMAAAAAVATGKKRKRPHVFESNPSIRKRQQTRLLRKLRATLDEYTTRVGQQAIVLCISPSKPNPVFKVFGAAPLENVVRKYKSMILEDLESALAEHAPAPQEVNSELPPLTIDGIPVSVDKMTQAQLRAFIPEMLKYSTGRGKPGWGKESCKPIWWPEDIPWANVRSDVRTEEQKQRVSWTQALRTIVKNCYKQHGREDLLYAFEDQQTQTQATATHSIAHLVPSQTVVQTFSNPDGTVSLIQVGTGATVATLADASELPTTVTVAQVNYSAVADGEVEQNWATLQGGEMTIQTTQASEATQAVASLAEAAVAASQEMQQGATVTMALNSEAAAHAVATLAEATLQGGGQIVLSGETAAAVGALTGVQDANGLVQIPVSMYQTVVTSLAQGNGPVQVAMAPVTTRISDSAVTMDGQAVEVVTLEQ
Transcription factor E2F1 (Homo sapiens), sequence (Q01094 whole entry, looked up): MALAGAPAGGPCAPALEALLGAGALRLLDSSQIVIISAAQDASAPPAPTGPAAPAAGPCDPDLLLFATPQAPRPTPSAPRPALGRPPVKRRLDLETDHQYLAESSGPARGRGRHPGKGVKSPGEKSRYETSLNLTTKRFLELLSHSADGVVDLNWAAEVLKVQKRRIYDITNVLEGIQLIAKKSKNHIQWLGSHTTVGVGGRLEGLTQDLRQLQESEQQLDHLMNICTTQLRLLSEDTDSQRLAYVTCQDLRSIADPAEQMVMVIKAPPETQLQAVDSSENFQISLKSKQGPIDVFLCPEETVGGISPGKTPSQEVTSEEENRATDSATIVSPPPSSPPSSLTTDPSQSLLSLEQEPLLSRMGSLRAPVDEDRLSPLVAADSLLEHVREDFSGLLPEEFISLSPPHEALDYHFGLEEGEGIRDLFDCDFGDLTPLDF
Hepatocyte nuclear factor 6 (Homo sapiens), sequence (Q9UBC0 whole entry, looked up, the tested form may be a part): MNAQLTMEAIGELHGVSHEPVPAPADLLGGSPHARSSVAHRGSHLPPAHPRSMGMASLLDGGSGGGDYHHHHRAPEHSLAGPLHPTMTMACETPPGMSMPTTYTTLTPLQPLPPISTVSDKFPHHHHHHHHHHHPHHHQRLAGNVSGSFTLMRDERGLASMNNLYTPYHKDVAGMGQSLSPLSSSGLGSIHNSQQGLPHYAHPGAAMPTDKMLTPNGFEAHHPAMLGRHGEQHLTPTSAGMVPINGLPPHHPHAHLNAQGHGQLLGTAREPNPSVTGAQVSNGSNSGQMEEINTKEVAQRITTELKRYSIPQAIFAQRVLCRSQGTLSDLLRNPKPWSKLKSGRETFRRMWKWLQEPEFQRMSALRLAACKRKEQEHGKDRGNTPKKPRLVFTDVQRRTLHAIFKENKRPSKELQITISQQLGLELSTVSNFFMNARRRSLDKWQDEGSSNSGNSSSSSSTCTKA
Myc proto-oncogene protein (Homo sapiens), sequence (P01106 whole entry, looked up): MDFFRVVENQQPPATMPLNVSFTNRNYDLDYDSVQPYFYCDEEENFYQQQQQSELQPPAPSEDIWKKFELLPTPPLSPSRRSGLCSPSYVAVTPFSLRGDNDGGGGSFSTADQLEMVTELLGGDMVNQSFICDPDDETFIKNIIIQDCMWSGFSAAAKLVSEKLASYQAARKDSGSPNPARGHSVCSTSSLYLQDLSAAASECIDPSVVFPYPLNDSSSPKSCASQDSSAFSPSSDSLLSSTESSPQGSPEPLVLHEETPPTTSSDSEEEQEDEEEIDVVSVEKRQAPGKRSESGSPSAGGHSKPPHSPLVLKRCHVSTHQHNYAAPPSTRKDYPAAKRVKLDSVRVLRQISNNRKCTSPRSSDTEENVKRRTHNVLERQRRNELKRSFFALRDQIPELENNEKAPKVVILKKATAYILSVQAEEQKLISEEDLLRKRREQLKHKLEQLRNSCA
Cellular tumor antigen p53 (Homo sapiens), sequence (P04637 whole entry, looked up): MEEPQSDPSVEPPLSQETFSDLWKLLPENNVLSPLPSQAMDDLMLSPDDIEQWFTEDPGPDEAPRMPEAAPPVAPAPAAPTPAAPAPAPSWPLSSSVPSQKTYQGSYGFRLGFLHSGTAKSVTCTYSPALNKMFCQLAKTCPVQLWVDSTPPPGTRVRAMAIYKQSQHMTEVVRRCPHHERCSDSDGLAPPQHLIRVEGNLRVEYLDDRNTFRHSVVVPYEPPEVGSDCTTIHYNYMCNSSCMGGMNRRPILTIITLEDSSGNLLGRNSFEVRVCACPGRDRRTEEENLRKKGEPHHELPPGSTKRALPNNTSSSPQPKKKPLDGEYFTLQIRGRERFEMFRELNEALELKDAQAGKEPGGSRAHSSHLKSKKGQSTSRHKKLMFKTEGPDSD
Transcriptional activator Myb (Homo sapiens), sequence (P10242 whole entry, looked up): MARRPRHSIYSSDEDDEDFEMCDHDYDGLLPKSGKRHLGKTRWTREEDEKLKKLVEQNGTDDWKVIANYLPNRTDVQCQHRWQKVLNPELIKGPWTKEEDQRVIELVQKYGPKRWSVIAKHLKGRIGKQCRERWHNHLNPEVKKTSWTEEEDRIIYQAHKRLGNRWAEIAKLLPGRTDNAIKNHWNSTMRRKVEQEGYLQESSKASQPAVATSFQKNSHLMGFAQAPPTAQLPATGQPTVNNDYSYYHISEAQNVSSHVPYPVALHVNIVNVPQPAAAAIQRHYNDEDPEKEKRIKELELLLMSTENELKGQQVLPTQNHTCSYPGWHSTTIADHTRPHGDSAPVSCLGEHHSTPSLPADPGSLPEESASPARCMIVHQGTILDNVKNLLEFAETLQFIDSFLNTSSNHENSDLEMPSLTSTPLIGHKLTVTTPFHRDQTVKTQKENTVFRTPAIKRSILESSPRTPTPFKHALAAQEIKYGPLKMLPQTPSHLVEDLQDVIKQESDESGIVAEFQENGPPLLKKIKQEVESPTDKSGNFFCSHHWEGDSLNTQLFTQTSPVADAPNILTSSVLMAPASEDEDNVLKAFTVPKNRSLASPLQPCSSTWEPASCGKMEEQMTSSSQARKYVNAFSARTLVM
Heat shock factor protein 1 (Homo sapiens), sequence (Q00613 whole entry, looked up, the tested form may be a part): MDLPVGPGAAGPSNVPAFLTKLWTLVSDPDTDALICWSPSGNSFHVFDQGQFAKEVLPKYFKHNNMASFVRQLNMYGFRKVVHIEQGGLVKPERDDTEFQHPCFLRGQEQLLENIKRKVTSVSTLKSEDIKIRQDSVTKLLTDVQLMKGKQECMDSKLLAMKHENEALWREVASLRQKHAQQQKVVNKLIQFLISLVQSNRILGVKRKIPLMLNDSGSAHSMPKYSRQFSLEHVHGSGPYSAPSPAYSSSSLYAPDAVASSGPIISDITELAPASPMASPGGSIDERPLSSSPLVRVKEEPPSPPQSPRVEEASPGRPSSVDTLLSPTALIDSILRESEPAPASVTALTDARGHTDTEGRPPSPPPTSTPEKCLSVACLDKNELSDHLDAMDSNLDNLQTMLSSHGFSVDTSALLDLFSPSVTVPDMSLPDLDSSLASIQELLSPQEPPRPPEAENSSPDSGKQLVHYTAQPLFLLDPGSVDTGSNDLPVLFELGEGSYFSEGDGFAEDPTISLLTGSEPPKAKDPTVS

CCCCCCC(O)CCCCCCCCCCC(=O)OC (stereo unspecified)
active: [8] 100 µM
not listed: [17] | [18] | [19] | [20]
inactive: all other assays above

O=C1CCCCCCCCCCCCCC1
active: [2] 49.4 µM | [18] 62.1 µM | [20] 23.6 µM | [12] 32.6 µM | [15] 26.6 µM
not listed: [7]
inactive: all other assays above

O=[N+]([O-])c1ccccc1C(F)(F)F
active: [5] 48.9 µM
not listed: [4]
inactive: all other assays above

C=C(C)C(=O)OCC1CCCO1 (stereo unspecified)
not listed: [7] | [16] | [17]
inactive: all other assays above

CCCC(=O)OC
not listed: [3] | [16]
inactive: all other assays above

Cc1ccccc1S(=O)(=O)O
not listed: [4] | [7] | [15] | [20]
inactive: all other assays above

CC(=O)Nc1c(I)c(NC(C)=O)c(I)c(C(=O)O)c1I
not listed: [5] | [8] | [14] | [15]
inactive: all other assays above

NC(=O)c1ccc(N)cc1
not listed: [15] | [20]
inactive: all other assays above

C[C@H]1C[C@H]2[C@@H]3CCC4=CC(=O)C=C[C@]4(C)[C@@]3(F)[C@@H](O)C[C@]2(C)[C@@]1(O)C(=O)CO
active: [2] 166 µM | [7] 100 µM | [19] 150 µM | [9] 180 µM | [12] 100 µM | [14] 39.4 µM | [15] 0.685 µM
not listed: [4] | [5]
inactive: all other assays above

CO[Si](CCCNCCN)(OC)OC
not listed: [3] | [4] | [7] | [14] | [15] | [19]
inactive: all other assays above

CN(C)c1ccc(C(c2ccccc2)c2ccc(N(C)C)cc2)cc1
active: [12] 68.1 µM | [15] 2.06 µM
not listed: [4] | [19]
inactive: all other assays above

C=CN1CCCCCC1=O
not listed: [7] | [20]
inactive: all other assays above

OCCc1ccccn1
not listed: [7] | [15]
inactive: all other assays above

CC(C)(Oc1ccc(Cl)cc1)C(=O)O
not listed: [5]
inactive: all other assays above

CC(C)n1c(/C=C/[C@@H](O)C[C@@H](O)CC(=O)O)c(-c2ccc(F)cc2)c2ccccc21
active: [14] 26 µM
not listed: [6] | [7] | [10] | [11] | [12] | [16]
inactive: all other assays above

C[Si](C)(C)O[Si](C)(C)O[Si](C)(C)C
not listed: [4] | [20]
inactive: all other assays above
